CYP2C9 inh: blocks human cytochrome P450 2C9. P11712. CYP2C9 Supersomes, luciferin-H conversion, luminescence. inhibition, % at 5 µM. 96,000 compounds, 20% hits. AID 777;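 active = blocking of liver enzyme CYP2C9 beyond about 50% at 5 µM, limit read from the data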
CYP2C19 inh: inhibitors of human CYP2C19 | 96,000 compounds, 21% hits | inhibition, % at 5 µM | CYP2C19 Supersomes, luciferin-H EGE luminescence, 30 min;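 active = CYP2C19 inhibition above a set limit at 5 µM in the primary screen, cut at about 50% in these data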
Target sequence (P33261 whole entry, looked up): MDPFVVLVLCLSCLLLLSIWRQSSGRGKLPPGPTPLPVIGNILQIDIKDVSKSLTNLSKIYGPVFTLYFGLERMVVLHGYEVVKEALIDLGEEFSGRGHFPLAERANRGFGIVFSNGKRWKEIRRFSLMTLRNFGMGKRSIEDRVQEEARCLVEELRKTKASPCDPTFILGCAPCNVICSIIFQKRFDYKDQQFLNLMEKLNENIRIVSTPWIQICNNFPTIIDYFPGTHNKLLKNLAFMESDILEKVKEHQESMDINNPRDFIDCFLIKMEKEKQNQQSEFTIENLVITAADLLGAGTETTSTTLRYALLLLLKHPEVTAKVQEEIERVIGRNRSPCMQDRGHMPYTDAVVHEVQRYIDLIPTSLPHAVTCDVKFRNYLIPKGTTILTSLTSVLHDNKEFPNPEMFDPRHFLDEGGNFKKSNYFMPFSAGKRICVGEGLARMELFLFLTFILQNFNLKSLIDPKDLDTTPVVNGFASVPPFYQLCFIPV
CYP2C19 act: cytochrome P450 2C19 (human) activation; recombinant CYP2C19, luciferin-H EGE luminescence; active compounds read high; 0 = fully inhibited enzyme, 1 = untreated enzyme; activation factor at 5 µM; 96,000 tested, under 10 active; AID 1025;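 active = activation factor of at least 2 at 5 µM in the primary screen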
CYP2C9 activ: activators of human CYP2C9. 96,000 compounds, 1.4% hits. recombinant CYP2C9, luciferin-H conversion, luminescence; active compounds read high; factor 1 = untreated enzyme, 0 = blocked. activation factor at 5 µM. P11712. AID 1024;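 active = activation factor of 2 or more for CYP2C9 at a 5 µM dose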
PLAP activator: activators of human placental alkaline phosphatase; P05187; purified PLAP enzyme, luminescent substrate read-out; active compounds read high; activation fold at 20 µM; 96,000 compounds, 1.2% hits; AID 696; in the data active = activation fold above about 2
Of the large screens only hits and unclear results are named; the others gave an inactive call. Hits are enriched below; roughly 31% of the tested compounds scored in any of these assays.

c1cc2ccc3ccc(-n4cnnn4)c4ccc(c1)c2c34	none
C=CCn1c(SCC(=O)NC(=O)NCC(C)C)nnc1C1CCCCC1	CYP2C19 inh 55
O=C(Nc1ccc(N2CCN(C(=O)c3ccc(Cl)cc3)CC2)cc1)c1ccc(Br)o1	CYP2C9 inh 56.7
O=C(CN1C(=O)COc2ccccc21)NCc1ccccn1	none
CC(C)C(C(=O)Nc1ccc(N2CCOCC2)cc1)N1C(=O)c2ccccc2C1=O (stereo not given)	none
CC(=O)CC(C)=NCCN=C(C)CC(C)=O	none
O=C(C1CC1)N1CCN=C1SCc1cccc(F)c1	CYP2C19 inh 90
OC(Cn1cncn1)c1ccc(Cl)cc1Cl (stereo not given)	CYP2C9 inh 56.3, CYP2C19 inh 98.1
CC(=O)NC(CCS(C)(=O)=O)C(=O)N1CCc2ccccc21 (stereo not given)	none
NC(=O)SCC(=O)Nc1ccc(Cl)cc1	CYP2C9 inh 51
Cc1cc(C(=O)OCC(=O)N2CCCC2)c2ccccc2n1	none
O=C(c1ccco1)N1CCN(c2ncnc3c(-c4ccccc4)nsc23)CC1	none
Cc1ccc(C)c(S(=O)(=O)Nc2ccc(S(=O)(=O)Nc3onc(C)c3C)cc2)c1	CYP2C9 inh 70.9
COc1ccc(OC)c(NC(=O)CN2C(=O)c3ccccc3S2(=O)=O)c1	none
CC(C)(C)C(=O)N1CCN(c2ccc([N+](=O)[O-])c(NCC3CCCO3)c2)CC1 (stereo not given)	none
O=C(c1ccc(CN2CCOCC2)cc1)N1CCN(Cc2ccccc2)CC1	none
O=C(CSCc1cnn(-c2ccccc2)c1-n1cccc1)NCC1CCCO1 (stereo not given)	CYP2C9 inh 79, CYP2C19 inh 80
CCN(CC)S(=O)(=O)c1cccc(-c2nnc(SC(C)C#N)n2Cc2ccccc2)c1 (stereo not given)	CYP2C9 inh 63.5, CYP2C19 inh 60.8
Cc1ccc(C2C(C#N)=C(N)SC(N)=C2C#N)c(C)c1	CYP2C19 inh 54
O=C1c2oc3ccccc3c(=O)c2C(c2cccs2)N1CCCN1CCOCC1 (stereo not given)	none
Cc1ccc(CSc2nc3c(c(SCC(=O)O)n2)CCCC3)cc1	none
CC1=C(OC(=O)c2ccccc2)C(C)(C)C(c2ccccc2)OC1=O (stereo not given)	none
O=C(c1ccco1)N1CCN=C1SCc1c(F)cccc1Cl	none
COc1cccc(C2CC(=O)Nc3c2c(=O)n(C)c(=O)n3C)c1OC (stereo not given)	none
C=CCN(CC=C)CC(O)Cn1c2ccccc2c2ccccc21 (stereo not given)	CYP2C19 inh 73
CC1CCCCC1NC(=O)c1ccc2c(c1)[nH]c(=O)n2C1CCCC1 (stereo not given)	CYP2C9 inh 76
CCCN1Cc2cccc(C(=O)N3CCN(c4ccccc4)CC3)c2C1=O	CYP2C19 inh 50.1
O=C(CSc1ccc(Cl)cc1)Nn1cnnc1	CYP2C9 inh 82.1, CYP2C19 inh 87.2
O=C(Nc1ccc(F)cc1F)c1noc2c1CCC2	none
Brc1c(CSc2nnc(-c3ccco3)o2)nc2ccccn12	CYP2C19 inh 77.8, CYP2C9 activ 2.2
COc1ccc(C(=O)/C=C/c2cccs2)c(OC(=O)c2cccc([N+](=O)[O-])c2)c1	CYP2C9 inh 50
COc1ccc(NC(=O)CSc2ccccn2)cc1OC	none
CCCCCC(=O)N1CCN(CCN=CC2=C(O)CC(c3ccc(OC)c(OC)c3)CC2=O)CC1 (stereo not given)	CYP2C9 inh 64.5
Cc1ccc(C)c(NC(=S)NCc2ccc3c(c2)OCO3)c1	CYP2C19 inh 56.5
O=C(CSc1ccccn1)Nc1cccc(NC(=O)CSc2ccccn2)n1	CYP2C9 inh 55
Cc1nc(NCc2ccco2)nc2c1C(=O)CC(C)C2 (stereo not given)	none
Cc1cccc(-c2c3c(=O)n(C)c(=O)n(C)c3cn2CCO)c1	none
O=c1c2ccccc2nc(SCc2nnc(-c3ccccc3)o2)n1-c1ccc(F)cc1F	CYP2C9 inh 99, CYP2C19 inh 77
COc1ccc2[nH]c(=O)c(CN(Cc3cccs3)Cc3nnnn3C(C)(C)C)cc2c1	CYP2C9 inh 87.8, CYP2C19 inh 90.8
COCC(=O)Nc1c(C(=O)Nc2ccccc2OC)oc2ccccc12	none
CCC(CC)C(=O)N1CCN(Cc2ccc3c(c2)OCO3)CC1	none
CCOc1cc(C)c(S(=O)(=O)Nc2ccc(F)cc2)cc1C	CYP2C9 inh 97, CYP2C19 inh 100
CCN(CC)c1ncnc2c1sc1nc(N3CCOCC3)c3c(c12)CCC3	none
Cn1c(=O)c2cc(S(=O)(=O)NC(C(=O)NCc3cccnc3)c3ccccc3)ccc2n(C)c1=O (stereo not given)	none
CCOC(=O)c1c(C)oc(/N=C/c2ccccc2O)c1C#N	none
O=C(CCC1COc2ccccc2O1)NC1CCCCC1 (stereo not given)	CYP2C19 inh 56
Cn1c(CNC(=O)c2ccc(Cl)c(Cl)c2)nnc1SCC(=O)Nc1sc2c(c1C#N)CCCC2	none
CCOC(=O)c1c(C)oc2c1c1c(c3ccccc32)OCN(Cc2ccccn2)C1	CYP2C9 inh 54
COc1ccc(OC)c(S(=O)(=O)N2CCC(C(=O)Nc3ccc(C)c(C)c3)CC2)c1	CYP2C9 activ 2.5
COC(=O)CSc1nc(SCc2ccc(C)cc2)nc2c1CCCC2	CYP2C9 inh 97.4, CYP2C19 inh 95.3
CC(=O)c1sc(NC(=O)c2cc3c(C)nn(-c4ccccc4)c3s2)nc1C	none
CCCCC(=O)OCCNC(=O)c1cc2ccccc2oc1=O	CYP2C19 inh 59.0
COc1ccc(Oc2ncc(CN3CCN(c4ccccc4)CC3)s2)cc1	CYP2C9 inh 92.9, CYP2C19 inh 82.3
CCOC(=O)CN(C(=O)CNC(=O)c1cccs1)C(C(=O)NC1CCCC1)c1cccnc1 (stereo not given)	none
CCC(C)NC(=O)CSc1nnc(-c2ccoc2C)n1CC1CCCO1 (stereo not given)	none
CCOC(=O)N1CCN(C(=O)C2CCN(C(=O)c3cc4sccc4n3CC)CC2)CC1	none
O=C1CC(N2CCN(c3ccc(S(=O)(=O)N4CCCC4)cc3)CC2)C(=O)N1c1ccc(F)cc1 (stereo not given)	none
Cc1ccn2cc(-c3ccc(S(=O)(=O)N4CCOCC4)cc3)nc2c1	none
CCCCn1c(CCC(=O)O)nc2c1c(=O)[nH]c(=O)n2CCC	none
Cc1ccc2nc(N/N=C\c3ccc([N+](=O)[O-])o3)nc(-c3ccccc3)c2c1	CYP2C9 inh 87, CYP2C19 inh 73
CCCn1c(SCC(=O)N2CCCc3ccccc32)nnc1-c1ccccn1	CYP2C19 inh 78.9
Cc1csc(=NC(=O)c2ccccc2)n1Cc1ccco1	CYP2C19 inh 72.2
Cc1cccc(OCC(=O)Nc2cc(C)ccc2O)c1	CYP2C19 inh 60
CCOC(=O)CS(=O)(=O)c1nc(-c2ccccc2)cc(C(F)(F)F)n1	CYP2C9 inh 59
COc1ccccc1NC(=O)C1=C(C)NC(=O)NC1c1ccc(C)cc1 (stereo not given)	none
COC(=O)c1ccc(NC(=O)Nc2ccc(F)c(Cl)c2)cc1	none
Cc1cccc(C(=O)N2CCCCCC2)c1	CYP2C19 inh 52.1
CC(C)[C@H](NS(=O)(=O)c1ccccc1)C(=O)OCn1nnc2ccccc2c1=O	none
Cc1ccc(-n2c(=O)[nH]cc(C(=O)Nc3ccc4c(c3)OCCO4)c2=O)cc1C	none

Screening results: PubChem BioAssay, Sanford-Burnham Center for Chemical Genomics
